Inhibition data for 102 compounds are collected here from PubChem BioAssay AID777 (Sanford-Burnham Center for Chemical Genomics, 2007).

Screen size: about 96,000 compounds; about 19,000 (20%) were called active. Not all results are given here. Values without a mark were called inactive.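 How the source made its calls: active means blocking of liver enzyme CYP2C9 beyond about 50% at 5 µM (limit read from the data); inactive means the rest.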

Chain of Cytochrome P450 2C9 (Homo sapiens) (P11712 whole entry, looked up): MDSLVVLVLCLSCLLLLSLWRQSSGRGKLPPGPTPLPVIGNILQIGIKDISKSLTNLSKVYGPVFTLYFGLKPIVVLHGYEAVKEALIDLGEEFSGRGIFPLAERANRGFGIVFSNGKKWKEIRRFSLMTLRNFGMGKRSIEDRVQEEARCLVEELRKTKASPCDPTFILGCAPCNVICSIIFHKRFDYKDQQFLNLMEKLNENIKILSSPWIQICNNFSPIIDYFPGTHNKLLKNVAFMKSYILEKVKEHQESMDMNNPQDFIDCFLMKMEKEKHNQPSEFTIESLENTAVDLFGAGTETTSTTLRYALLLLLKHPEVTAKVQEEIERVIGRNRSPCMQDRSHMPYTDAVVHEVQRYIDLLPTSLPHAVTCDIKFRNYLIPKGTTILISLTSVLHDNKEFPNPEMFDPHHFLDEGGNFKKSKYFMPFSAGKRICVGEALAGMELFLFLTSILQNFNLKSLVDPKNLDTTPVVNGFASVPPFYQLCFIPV

The assay addresses Cytochrome P450 2C9 (Homo sapiens) (UniProt P11712). Kind of assay: blockers of cytochrome P450 2C9 activity – biochemical, luminescence, ADME assay, primary screen (AID 777). As to conditions: CYP2C9 Supersomes, luciferin-H conversion, at 5 µM, active compounds read high.
As to `CC(=O)Nc1ccc(S(=O)(=O)N2CCSCC2)cc1`, the inhibition was 14%.
For `COC(=O)[C@H](Cc1ccccc1)NC(=O)N1CC(C)OC(C)C1` (some centres not stated), the inhibition was 4.3%.
Under `CCOC(=O)c1nc(N)sc1C(=O)OCC` stands 4.2%; under `COc1ccc(C(C)=O)cc1CN1C(=O)NC2(CCCCC2C)C1=O` (configuration not stated), 9.5%; under `CCOC(=O)CCc1c(C)c(C#N)c2[nH]c3ccccc3n2c1=O`, 64.1% (active).
In the case of `CC(C)c1nc2oc3c(N4CCN(C)CC4)ncnc3c2c2c1CCC2` it was 24%; in that of `Cc1ccc(C(C(=O)NCc2ccco2)N(CC2CCCO2)C(=O)Cn2nnc3ccccc32)cc1` (configuration not stated), 14.4%; in that of `Cn1c(C(=O)N2CCC(C(N)=O)CC2)cc2c(=O)n(C)c3ccccc3c21`, -6.8%.
Under `O=S(=O)(Nc1ccccn1)c1ccc(Oc2ccccc2)cc1` stands 81.4% (active); under `CCOCCN(C=O)c1cccc(OC)c1`, -20.4%; under `O=C(CN1CCCCCC1)Nc1ccc(Br)cc1Br`, 16.5%.
On to `CC(C)Cn1cnc2c1c(=O)n(CC(O)c1ccccc1)c(=O)n2CC(C)C` (configuration not stated), for which the inhibition is -5.7%.
On to `N/C(=N\OC(=O)c1cc(-c2ccccc2)nc2ccccc12)c1ccncc1`, for which the inhibition is 97.7% (active).
In the case of `Cc1cc(C)c2cc(CN(Cc3nnnn3Cc3ccc(F)cc3)C3CCCC3)c(=O)[nH]c2c1` it was -7.2%; in that of `O=C(NC1CCCCC1)c1ccc(CNc2c(N3CCOCC3)c(=O)c2=O)cc1`, -23.2%; in that of `C#CCN1C(=O)C(O)(CC(=O)c2cc(OC)ccc2OC)c2ccccc21` (configuration not stated), 30.3%.
Under `Cc1nn2c(c1-c1ccccc1)N=C(c1ccco1)CC2c1ccccc1` (configuration not stated) stands 63.5% (active); under `Cc1nc2nc(CSc3nc4ccccc4s3)cc(=O)n2[nH]1`, 60.1% (active); under `CCCNS(=O)(=O)c1ccc2c(c1)CCCN2C(C)=O`, 4.5%.
With `Cn1nc(-c2ccc(Cl)cc2)c2cc(C(=O)NCc3ccco3)sc21`, the inhibition was 43.4%.
Under `O=C(CN1C(=O)C2C3C=CC(C3)C2C1=O)NCCc1ccccc1Cl` (configuration not stated) stands 17.1%.
Under `C=CCn1c(C(C)NC(=O)CC)nc2ccccc21` (configuration not stated) stands -3.6%.
In the case of `O=C(Nc1ccon1)c1cccc(Cl)c1` it was 17.5%; in that of `CC1CSc2nnc(CCc3ccccc3)n21` (configuration not stated), -10.1%.
Turning to `COc1cc(/C=N/NC(=O)Nc2ccccc2)ccc1OCCOc1ccccc1C`, the inhibition was 11.2%.
Under `O=C(O)/C=C/C(=O)Nc1ccc(F)cc1F` stands 3.9%; under `COc1cccc(NC(=O)C2c3cc(OC)c(OC)cc3C(=O)N(C)C2c2cccnc2)c1` (configuration not stated), 30.6%.
Under `CCN(CC(=O)NC1CCS(=O)(=O)C1)c1nc(-c2cccnc2)nc2ccccc12` (configuration not stated) stands 3.9%.
As for `Cc1cc(C)c(OCC(=O)N/N=C/c2ccco2)c(C)c1`, the inhibition is -17.6%.
`O=C1c2ccccc2C(=O)N1CCC(c1ccccc1)c1ccco1` (configuration not stated): the inhibition is 40.2%.
`Cc1c(CCO)c(=O)n(-c2ccccc2)n1S(=O)(=O)c1ccc(F)cc1`: the inhibition was 37.6%.
In the case of `Cc1ccc(N(NC(=O)C(C)(C)O)C(=O)c2ccccc2)cc1C` it was 2.5%; in that of `CC1CCC(NS(=O)(=O)c2ccc3c(c2)n(C)c(=O)c(=O)n3C)CC1` (configuration not stated), 8.5%; in that of `c1ccc(CCc2nc(-c3ccncc3)no2)cc1`, 93% (active).
Under `O=C(CCCOc1ccccc1)NCc1ccco1` stands 18.1%; under `COc1ccc(C(=O)NN(C)c2nc(-c3ccccc3)cc(C)c2S(C)(=O)=O)cc1`, 13.3%.
In the case of `CCc1nn(-c2cc(Oc3cccc4ccccc34)nc(-c3ccccc3)n2)c(N)c1C#N` it was 20%.
In the case of `CC1CC(C)CN(C/C=C/c2ccccc2[N+](=O)[O-])C1` (configuration not stated), the inhibition is 9.8%.
For `COc1ccc([N+](=O)[O-])cc1N(CC(O)Cn1nnc2ccccc21)S(=O)(=O)c1ccc(C)cc1` (configuration not stated), the inhibition was 63.8% (active).
As to `CCOc1ccccc1C(=O)NCc1ccco1`, the inhibition was -0.6%.
Under `COc1cccc(-c2nnc(N(C)C(=O)c3ccno3)s2)c1` stands 2.4%.
For the compound `O=C(NCc1ccc2c(c1)OCO2)c1cc2c(s1)CS(=O)(=O)C2`, the inhibition is 25%.
Under `O=C(NCCN1CCOCC1)[C@H](Cc1ccccc1)N1C(=O)c2ccccc2C1=O` stands -32.6%; under `O=C(CCCCn1c(=O)[nH]c2ccccc2c1=O)NCc1ccc2c(c1)OCO2`, 69% (active).
Under `Cc1ccc(NC2(C#N)C(=O)Nc3ccccc32)cc1` (configuration not stated) stands -24.6%; under `Cc1ccc(C(c2nnnn2C(C)(C)C)N2CCc3ccccc3C2)cc1` (configuration not stated), -5.7%; under `COc1cccc(C(=O)NNC(=O)c2ccccc2Br)c1`, -182%.
Under `O=C(OCC(=O)N1CCN(C(=O)c2ccco2)CC1)c1ccccc1Cc1ccccc1` stands 31.9%.
As for `Cc1ccc(OCc2nnc(NC(=O)OCC(C)C)s2)cc1`, the inhibition was 20.2%.
Under `Cc1cc(NC(=O)CN2CCC(O)(c3cccc(F)c3)CC2)no1` stands 23.3%.
In the case of `COc1ccc(CNc2ccc3c(c2)CCC3)cc1OC` it was 7.2%.
`O=C(Cc1cccc2ccccc12)Nc1ccc2oc(-c3ccccc3)nc2c1`: the inhibition is 20.1%.
Under `COc1cccc(N(CC(=O)N2CCc3ccccc3C2)S(C)(=O)=O)c1` stands 14.5%; under `O=C(COC(=O)C12CC3CC(CC(C3)C1)C2)NCc1ccco1`, 35.4%; under `O=C(Oc1ccc([N+](=O)[O-])cc1)c1ccc2ccccc2n1`, -28.9%.
As for `COc1ccc(Nc2nc(-c3ccccc3)cs2)cc1`, the inhibition is 31.7%.
With `CCOc1ccc(-c2cn(S(=O)(=O)c3cccc4nsnc34)nc2N)cc1`, the inhibition was 62.6% (active).
In the case of `Cc1nc2cc(S(=O)(=O)C(F)(F)F)ccc2s1` it was 1.9%.
Under `CC(OC(=O)CN1C(=O)C2CCCCC2C1=O)C(=O)Nc1ncc(Cl)cc1Cl` (configuration not stated) stands -1.7%; under `COc1ccccc1NC(=S)NC(=O)C(C)C`, 12.2%.
Under `O=C(COC(=O)c1ccc(Oc2ccccc2)cc1)Nc1nnc(-c2ccccc2)o1` stands 89.1% (active); under `Cc1nnc(SCC(=O)Nc2ncc3c(n2)CC(C)(C)CC3=O)s1`, 22.5%.
In the case of `CC1(C)C(=O)C2(CCCCC2)C(=O)OC1c1cccs1` (configuration not stated), the inhibition was -9.3%.
Under `COc1ccc(CNC(=O)c2cc3c(=O)n4ccccc4nc3n(CC3CCCO3)c2=N)cc1` (configuration not stated) stands 9.5%.
Consider `CN(CC(=O)Nc1cccc2c1CCCC2)S(=O)(=O)c1ccc(Cl)cc1`, for which the inhibition was -18.4%.
On to `CC(C)(C)c1ccc(OC2=CS(=O)(=O)c3ccccc32)cc1`, for which the inhibition was 79% (active).
In the case of `CC1CC(C)CN(CC(=O)N2c3ccccc3CCc3ccccc32)C1` (configuration not stated) it was -3.1%; in that of `O=C(Nc1ccc(NC(=O)c2cccs2)cn1)c1ccco1`, 23.5%; in that of `COc1ccc(Oc2c(Cl)cnn(-c3ccccc3)c2=O)cc1`, 18.9%.
In the case of `CCCCn1c(SCC(=O)NCC2CCCO2)nc2ccc(N3CCOCC3)cc2c1=O` (configuration not stated) it was 74.1% (active); in that of `O=C(Nc1ccc(Cl)cn1)c1cnn2cccnc12`, 11.4%.
Under `COc1ccc(-n2c(SC)nc(O)cc2=O)cc1` stands -81.1%; under `CC(C)C(C)NC(=O)COc1ncnc2ccccc12` (configuration not stated), 14.1%; under `O=c1c2ccccc2oc2nc(C3CCCCC3)n(Cc3ccco3)c(=O)c12`, 20.1%.
On to `Cc1ccc(N(Cc2ccc(C(=O)Nc3ccccc3C(=O)NCc3ccco3)cc2)S(C)(=O)=O)cc1C`, for which the inhibition is 72% (active).
In the case of `CCC(=O)N(Cc1ccccc1)c1ccccn1` it was -7.1%; in that of `CO/N=C(/CS(=O)(=O)c1ccc(Br)cc1)c1ccc(OC)cc1`, 91.6% (active).
Under `Cn1nc([N+](=O)[O-])nc1Sc1ccc(C(C)(C)C)cc1` stands 12.1%; under `Nc1ncc(-c2cc3ccccc3oc2=O)s1`, 24%.
Under `Cc1cc(NC(=O)CCC2COc3ccccc3O2)no1` (configuration not stated) stands 7.1%.
For the compound `CCCc1nc2ccccc2c(C(=O)OCC(=O)c2ccc3c(c2)NC(=O)CO3)c1CC`, the inhibition is -20.4%.
As for `CCSC1(SCC)N=C(N)C2(C#N)C(c3ccccc3)NC(C)=CC12C#N` (configuration not stated), the inhibition was 6.1%.
Consider `CCCOc1ccccc1C1CC(=O)Nc2cc3c(cc21)OCO3` (configuration not stated), for which the inhibition was 94.4% (active).
In the case of `O=C(Nc1cccc2ncccc12)C(Cl)(Cl)Cl` it was 49.6%.
As for `O=C(Nc1cccc2ccccc12)N1CCN(Cc2ccc3c(c2)OCO3)CC1`, the inhibition is 38.9%.
Take `CC1=C(C)CC2C(=O)N(c3cccc4ccccc34)C(=O)C2C1` (configuration not stated): the inhibition is 72.9% (active).
Under `CC(C)C(c1nnnn1C1CCCC1)N1CCN(c2ccccc2F)CC1` (configuration not stated) stands 8.2%.
Under `O=C(Nc1ccc(Cl)cc1)c1cc2nc(C3CC3)cc(C(F)(F)F)n2n1` stands -1.8%; under `CCOC(=O)Cn1c(-c2cccnc2Cl)nc2ccccc21`, 10.6%; under `CN(c1ccccc1)c1ccc(/C=c2\s/c(=C(/C#N)C(=O)C(C)(C)C)n(Cc3ccco3)c2=O)cc1`, 41.9%.
In the case of `O=c1c(F)cn(C2CCCO2)c(=O)n1Cc1ccccc1Cl` (configuration not stated) it was 15.2%; in that of `CCOc1ccc(C(=O)Nc2ccncc2)cc1`, 94.8% (active).
Regarding `Cc1ccc(NC(=O)CN2CCc3ccccc3C2)cc1`, the inhibition is 87.4% (active).
Regarding `COCCNC(=S)c1ccc(OC)cc1`, the inhibition is -13.3%.
In the case of `CSc1ccc(C#N)cc1NC(=O)c1ccc(Cl)cc1`, the inhibition is 6.3%.
Consider `COc1ccccc1NC(=O)CN1CCN(S(=O)(=O)c2ccc(Br)cc2)CC1`, for which the inhibition is -0.8%.
In the case of `CCCCc1cc(=O)oc2cc(C)cc(OCc3nn[nH]n3)c12` it was 67.5% (active); in that of `O=c1ccc2cc(S(=O)(=O)N3CCN(c4ccccc4)CC3)ccc2o1`, 5.5%.
In the case of `O=C(c1cccnc1NCc1ccccc1)N1CCOCC1` it was 4%.
In the case of `CCS(=O)(=O)c1ccc2oc(SCC(=O)N3c4ccccc4CC3C)nc2c1` (configuration not stated) it was 46.1%; in that of `CCOc1ccc(NC(=O)N(CC(C)C)CC(C)C)cc1`, 6.8%; in that of `Cc1ccccc1OCc1nnc(SCC(=O)N2c3ccccc3Sc3ccc(Cl)cc32)o1`, 57.3% (active).

What is called inhibition is the drop in the measured response relative to a control, in per cent.
